Here are results for 99 compounds from PubChem BioAssay AID1063 (University of Pittsburgh Molecular Library Screening Center, 2008).

Hit rate of the full screen: of about 200,000 compounds, about 18,000 (9%) were called active. This excerpt belongs to a sample that is enriched for actives. A number with no mark means an inactive call. Rule as the data show it: active = inhibition above about 50%; inactive = the rest.

This experiment in a line: Leishmania major promastigote growth inhibition, primary screen (AID 1063).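 Also: promastigotes grown with compound for 44 hours at 28 °C.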 As to conditions: Leishmania major promastigotes, resazurin fluorescence viability; at 10 µM; stronger effect = higher value.
The term inhibition denotes the drop in the measured response relative to a control, in per cent. Take `Cc1nn(-c2ccccc2)c(-n2cccc2)c1C(=O)O`: the inhibition was -0.36%. With `CCN(CC)CCNc1nc(-c2ccc(OC(F)F)cc2)c(C)s1`, the inhibition was 99.4% (active). The result for `Cc1ccnc(SCCn2c(N(C)Cc3ccccc3)nc3c2c(=O)n(C)c(=O)n3C)n1` reads 34.8%; that for `O=C(CSc1nnc(-c2ccncc2)o1)NCc1ccc(Cl)cc1`, -6.74%.

Turning to `CC(OC(=O)c1ccc2ccccc2n1)C(=O)c1ccccc1` (centres undefined), the inhibition is -9.05%.

For the compound `CCOc1cc(C2C(C(=O)OC(C)C)=C(C)NC3=C2C(=O)CCC3)cc([N+](=O)[O-])c1O` (centres undefined), the inhibition was 8.32%. With `N/C(=N/O)c1cccn1Cc1ccccc1[N+](=O)[O-]`, the inhibition was -1.66%. As for `COc1cc(C)c(Cl)cc1S(=O)(=O)n1ccnc1`, the inhibition was 80.5% (active). As for `Cc1ccsc1C1C(C#N)=C(N)OC2=C1C(=O)CC(C)(C)C2` (centres undefined), the inhibition was 9.53%. With `CC(CC(=O)O)C(=O)c1ccc(Cl)c([N+](=O)[O-])c1` (centres undefined), the inhibition is -1.01%.

Regarding `CCN(CC)CCCNC(=O)Cn1cnc2sc(C)c(S(=O)(=O)N3CCN(c4ncccn4)CC3)c2c1=O`, the inhibition was 1.29%. Take `C=CS(=O)c1sc(Cl)c(N2CCOCC2)c1[N+](=O)[O-]` (centres undefined): the inhibition was 20.9%.

On to `CC1CC(C)CN(C(=O)CSc2ccsc2[N+](=O)[O-])C1` (centres undefined), for which the inhibition was 8.96%. Take `CCC(=O)c1ccc(N2CCN(C(=O)c3cc([N+](=O)[O-])ccc3F)CC2)c(F)c1`: the inhibition is 12.8%. In the case of `O=C(/C=C/c1cccc([N+](=O)[O-])c1)NCCSCc1ccco1`, the inhibition is 59.6% (active).

Turning to `O=C(CN1C(=O)NC2(CCCCCC2)C1=O)NC1CC1`, the inhibition was -1.36%. With `CN(CC(=O)N1CCN(c2ccccc2)CC1)S(=O)(=O)c1cccs1`, the inhibition is -7.19%. With `COc1ccc(NC(=O)c2ccccc2[N+](=O)[O-])cc1OC`, the inhibition is 59.4% (active). As for `CCN1CCN(CC(=O)Nc2sc3c(c2C#N)CCC3)CC1`, the inhibition is -1.23%. Take `O=C(NCc1ccc(Cl)cc1)NCc1ccc(Cl)cc1`: the inhibition was -7.12%. Take `COc1ccnc(Oc2ccccc2)c1-c1ncn[nH]1`: the inhibition is -5.3%. On to `CC1CCCC(NC(=O)c2cccc(N3CCCC3=O)c2)C1C` (centres undefined), for which the inhibition was -7.83%. Regarding `Cc1nn(-c2ccccc2)c(Cl)c1/C=C/C(=O)c1ccc(O)cc1`, the inhibition was 44.1%. Turning to `Cc1ccc2[nH]c(=O)c(CN3CCCCC3)c(-c3ccccc3)c2c1`, the inhibition was 6.53%. On to `O=C(Nc1cccc(C(F)(F)F)c1)c1ccc(N2CCNCC2)c([N+](=O)[O-])c1`, for which the inhibition is 100% (active).

In the case of `N#C/C=C\Oc1ccc(Cl)cc1N`, the inhibition is 67.9% (active). For the compound `O=S(=O)(c1ccc(Br)cc1)n1ccc2ccccc21`, the inhibition is 90.7% (active). For `CCOC(=O)C1CCN(C(=O)Cn2cc(C#N)c3ccccc32)CC1`, the inhibition was 0.22%. Take `CCCCN(CC)C(=S)Nc1ccc2nc3n(c(=O)c2c1)CCCCC3`: the inhibition was 55.5% (active). Regarding `Cc1ccc(OCC(O)CN2CCN(CC(O)COc3ccc(C)cc3Cl)CC2)c(Cl)c1` (centres undefined), the inhibition is -0.86%. With `Cc1ccc(-n2c(SCC(=O)N3c4ccccc4Sc4ccccc43)nnc2-c2ccncc2)cc1`, the inhibition was 62.6% (active). Turning to `CSc1ncccc1C(=O)N1CCCC(CCC(=O)NCc2ccccc2F)C1` (centres undefined), the inhibition is -5.49%. Regarding `Cc1ccc(NC(=O)NNC(=O)c2sccc2-n2cccc2)cc1`, the inhibition is -8.12%. As to `COc1ccc(CCNC(=O)CN(c2ccccc2)S(C)(=O)=O)cc1`, the inhibition was -6.75%. For `CC(C)(C)N(CC#CCC(O)(c1ccccc1)C1CCCC1)CCO` (centres undefined), the inhibition was 3.46%. On to `O=C(CC(=O)N/N=C\c1ccc(F)cc1)NCCc1ccccc1`, for which the inhibition is -0.64%. In the case of `COCCCNC(=O)/C=C/c1ccc(OCc2c(F)cccc2Cl)cc1`, the inhibition was 16%. As to `Cc1ccc(N/C=C/C(=O)c2ccccc2)cc1C`, the inhibition was 66% (active). Consider `CCOC(=O)C1=C(C)NC(C)=C(C(=O)OCC)C1c1ccccn1`, for which the inhibition was 8.25%. As for `Cn1cc(/C=C/c2nc3ccccc3c(=O)n2-c2cccc([N+](=O)[O-])c2)c2ccccc21`, the inhibition was 63.9% (active). Next, `COc1ccc(C2OCC3(CO2)SC(=O)NC3=O)cc1OC` (centres undefined): -7.62%; `COc1ccc(CS(=O)/C(Cl)=C(/Cl)C(=O)Nc2ccc(OC)nc2)cc1` (centres undefined): 101% (active).

Turning to `CC(=O)NC1CC2CCCC(C1)N2CC(=O)Nc1ccccc1` (centres undefined), the inhibition is -0.85%.

On to `COc1cc(/C=C2/C(=O)ON=C2C)ccc1OCc1ccccc1F`, for which the inhibition is 33.4%. Next, `CC(Nc1nc(N2CCCC2)nc2ccccc12)c1ccccc1` (centres undefined): 100% (active). Take `O=C(c1ccccc1Cl)N(Cc1ccccc1F)N1C(=O)CCCC1=O`: the inhibition is -3.99%. Next, `O=C(CCc1ccccc1)Nc1nn[nH]n1`: -3.55%. Take `Cc1ccc(NC(=O)c2cccnc2C(=O)Nc2ccc(C)cc2)cc1`: the inhibition was -1.85%.

For the compound `CCOC(=O)/C(=C\c1ccc([N+](=O)[O-])cc1)C(=O)c1cc(C(C)=O)c(Nc2ccccc2)s1`, the inhibition was 101% (active). Turning to `Cc1cc(C)cc(NC(=S)NCCCN2CCOCC2)c1`, the inhibition was 11.8%. On to `O=C(CCc1ccccc1)NCCc1cccs1`, for which the inhibition was -9.15%. Regarding `CCCn1c(=S)[nH]c2ccc(C(F)(F)F)cc21`, the inhibition is -2.71%. Consider `N/C(Cc1ccc([N+](=O)[O-])cc1)=N\OC(=O)COc1ccc2ccccc2c1`, for which the inhibition is -4.21%. Next, `Cc1ccc(NC(=O)Nc2ccc3oc(C)nc3c2)cc1`: 2.15%. For `O=C(O)c1cnn2c(C(F)(F)F)cc(-c3ccccc3)nc12`, the inhibition is -4.02%.

Regarding `NS(=O)(=O)c1ccc(NC(=O)/C=C/c2ccccc2Cl)cc1`, the inhibition was 0.13%. Next, `CCC(C)NCCOCCOc1ccc(Br)cc1C` (centres undefined): 99% (active); `CCc1nnc(NC(=O)c2cccc(S(=O)(=O)N(C)c3ccc(OC)cc3)c2)s1`: -0.19%; `Cc1ccc(N(C(=O)Cc2cccs2)C2C=CS(=O)(=O)C2)cc1Cl` (centres undefined): 3.36%. As for `CN(C)c1ccc(/C=C/C(=O)c2ccc(C(C)(C)C)cc2)cc1[N+](=O)[O-]`, the inhibition was 27.1%. As for `Cc1ccc(CNC(=O)CCNS(=O)(=O)c2ccc(Br)s2)cc1`, the inhibition was -6.86%. Next, `Cc1cccc(CSc2nc3c(c(=O)n2C)SCC3)c1`: 7.35%.

As for `COc1ccccc1CSc1ncc(-c2ccc([N+](=O)[O-])cc2)[nH]1`, the inhibition was 76.4% (active). For the compound `COc1ccc(Cl)cc1N(CC(=O)N1CCCCC1)S(C)(=O)=O`, the inhibition was -4.47%. `Cc1ccc(C(=O)c2ccc(N3CCN(C)CC3)c([N+](=O)[O-])c2)cc1`: the inhibition is 12.3%. For the compound `CCCCOC(=O)c1ccc(NC(c2ccc(C)cc2)P(=O)(OC)OC)cc1` (centres undefined), the inhibition was 2.9%. Next, `COc1ccc([N+](=O)[O-])cc1NC(=O)CC1SC(=Nc2cccc(C)c2C)N(/N=C(\C)c2ccc(C)cc2)C1=O` (centres undefined): 30.7%; `Cc1cccc(C)c1OCC(=O)NC(Cc1c[nH]c2ccccc12)C(=O)O` (centres undefined): -3.57%. `Cc1cc([N+](=O)[O-])nn1CCCC(=O)Nc1cccnc1Cl`: the inhibition was -6.69%. Regarding `CCC(C)(NC(=O)c1ccccn1)C(=O)NC1CCCCC1` (centres undefined), the inhibition is 0.94%.

For `Cc1ccc(N=Nc2c(C)[nH]n(-c3ccccc3)c2=O)cc1`, the inhibition was -5.3%.

Regarding `CCn1c(SCC(=O)c2ccc3ccccc3c2)nnc1-c1cccs1`, the inhibition is -1.02%. As for `CCOC(=O)c1sc(=S)n2c1[nH]c(=O)c1ccc(C(=O)OC)cc12`, the inhibition is -7.11%. `O=C(NC1CC1)c1ccc(-c2ccccc2)cc1`: the inhibition was 6.37%. For the compound `O=C(Nn1c(-c2ccc(Cl)cc2)nc2ccccc2c1=O)c1cccnc1Cl`, the inhibition was 55.3% (active).

Turning to `O=C(NCCN1CCOCC1)[C@H](Cc1ccccc1)N1C(=O)c2ccccc2C1=O`, the inhibition was -3.08%. Take `CN(C)c1ccc(NC(=O)CSc2n[nH]c(-c3ccco3)n2)cc1`: the inhibition is 47%. The result for `CCOP(=O)(OCC)C(Nc1ccc([N+](=O)[O-])cc1)c1ccc(Cl)cc1` (centres undefined) reads 36.9%; that for `COc1ccc(/C=C(\C#N)C(=O)NCCCn2ccnc2)cc1`, 55.7% (active). As to `CCN1CCN(CCCCOc2ccccc2F)CC1`, the inhibition is 47.3%.

In the case of `COCCNc1nc2nonc2nc1N(C)Cc1ccc(C)cc1`, the inhibition is 2.88%. For `CC(=O)c1ccc(NC(=O)C(C)NCc2ccc(Cl)cc2)cc1` (centres undefined), the inhibition was -2.38%. For `S=c1[nH]nc(-c2ccccc2)n1/N=C/c1c[nH]c2ccccc12`, the inhibition was 54.7% (active). For `Cc1ccc(C(=O)NN(CCC#N)C2=NS(=O)(=O)c3ccccc32)cc1`, the inhibition is -9.19%. The result for `Cc1c(Br)c([N+](=O)[O-])nn1CC(=O)N1CCN(Cc2ccccc2)CC1` reads 0.53%; that for `c1nnc2c3c4c(sc3ncn12)CCC4`, -5.73%.

In the case of `COCCn1c(C)cc(C(=O)COC(=O)/C=C/c2cccc(OC)c2)c1C`, the inhibition is 0.63%. Take `Cc1ccc(S(=O)(=O)Cc2cc(-c3ccc(Cl)cc3)no2)cc1`: the inhibition is -0.46%. For `COc1ccc(-c2nn(-c3ccccc3)cc2/C=N/Nc2ccccn2)cc1OC`, the inhibition was 27.8%. `CC(C)N(Cc1ccccc1)C(=O)COC(=O)c1cnccn1`: the inhibition was -4.04%. For `COc1ccc(C2Nc3ccccc3C(=O)N2Cc2ccccc2)cc1Cn1nnc2ccccc21` (centres undefined), the inhibition was 97% (active). For the compound `Brc1ccc(C2CC(c3ccccc3)=Nc3ccccc3N2)cc1` (centres undefined), the inhibition was 27.2%. For the compound `Cn1c(N)c(C(=O)COC(=O)c2ccccc2NCc2ccco2)c(=O)n(C)c1=O`, the inhibition is -3.53%.

Regarding `CC(C)n1c(-c2ccncc2)n[nH]c1=S`, the inhibition is -1.76%. Consider `COc1ccc(C2Nc3ccccc3C(=O)N2c2ccc(Cl)cc2)cc1Cn1cc([N+](=O)[O-])cn1` (centres undefined), for which the inhibition is 53.1% (active). On to `CCSc1ccccc1C(=O)Nc1ccc2c(c1)OCO2`, for which the inhibition is 7.96%.

Regarding `CCN(CC)CCOC(=O)c1ccc(NC(=O)CNC(=O)c2ccccc2)cc1`, the inhibition was -0.48%. For `Cc1ccnc(NC(=O)c2ccc(Cl)c([N+](=O)[O-])c2)c1`, the inhibition was 28.8%.

Take `CCCOc1ccc(N/C=C/C(=O)C(C)(C)C)cc1`: the inhibition is -5.85%.
